For some assays here: Potency and affinity values are given separately.

Common to all, as to parameters: scale not given: direction of the effect not stated beside the values
Experiment [1] addresses Protein translocase subunit SecA (Escherichia coli (strain K12)) (UniProt P10408). In words: Assay to Identify E. coli SecA ATPase Inhibitors. Type of experiment: functional. The settings on record: 30 µM.
Experiment [2] deals with T1, Ubiquitin-activating enzyme e1, putative (Leishmania donovani (strain BPK282A1)) (UniProt E9BSI1).
T1 sequence (whole entry): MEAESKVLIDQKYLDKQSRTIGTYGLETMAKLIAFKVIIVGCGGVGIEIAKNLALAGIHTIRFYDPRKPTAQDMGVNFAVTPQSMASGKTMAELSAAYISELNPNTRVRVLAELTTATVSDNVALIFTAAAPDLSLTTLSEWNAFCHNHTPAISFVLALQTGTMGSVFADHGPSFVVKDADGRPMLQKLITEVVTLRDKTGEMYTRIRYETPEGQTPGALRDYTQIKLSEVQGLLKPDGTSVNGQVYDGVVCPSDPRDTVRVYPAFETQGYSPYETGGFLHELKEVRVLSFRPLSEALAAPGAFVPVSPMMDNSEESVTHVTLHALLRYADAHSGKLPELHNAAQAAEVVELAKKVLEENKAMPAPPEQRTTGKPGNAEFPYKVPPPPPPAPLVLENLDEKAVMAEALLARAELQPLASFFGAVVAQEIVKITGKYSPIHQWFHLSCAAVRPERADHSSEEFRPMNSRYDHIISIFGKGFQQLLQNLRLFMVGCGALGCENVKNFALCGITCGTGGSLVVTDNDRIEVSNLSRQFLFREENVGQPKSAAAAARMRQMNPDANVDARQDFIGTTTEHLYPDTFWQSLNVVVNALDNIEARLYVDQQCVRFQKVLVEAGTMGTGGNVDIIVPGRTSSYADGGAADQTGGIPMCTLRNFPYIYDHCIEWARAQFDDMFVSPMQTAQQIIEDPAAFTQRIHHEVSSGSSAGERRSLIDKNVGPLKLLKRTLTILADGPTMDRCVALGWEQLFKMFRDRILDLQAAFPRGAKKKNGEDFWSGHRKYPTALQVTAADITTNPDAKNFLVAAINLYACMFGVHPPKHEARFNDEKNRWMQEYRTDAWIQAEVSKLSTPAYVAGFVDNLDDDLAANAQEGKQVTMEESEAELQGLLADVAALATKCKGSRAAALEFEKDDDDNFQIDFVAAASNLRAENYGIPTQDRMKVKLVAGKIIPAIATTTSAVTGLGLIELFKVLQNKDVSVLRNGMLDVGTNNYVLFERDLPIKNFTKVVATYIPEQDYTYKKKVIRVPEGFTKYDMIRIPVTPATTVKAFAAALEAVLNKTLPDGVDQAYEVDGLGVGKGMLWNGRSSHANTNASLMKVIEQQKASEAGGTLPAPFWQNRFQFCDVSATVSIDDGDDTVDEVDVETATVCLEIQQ
In words: Leishmania donovani Ubiquitin Activating Enzyme (LdE1). Type of experiment: functional. The settings on record: 30 µM.

The target of experiment [3] is AMP-activated protein kinase, AMPK (Homo sapiens) (UniProt P54646+O43741+P54619+Q9UGJ0+Q9Y478+Q13131+Q9UGI9). In words: AMP-dependent Kinase enzyme assay. An in vitro enzyme assay that detects ADP turnover that is directly proportional to AMPK activity. This uses naive AMPK that is activated during the assay with MK-8722. It is filed as functional. The following applies: 30 µM.

Experiment [4] addresses Sialic acid-binding Ig-like lectin 9 (Homo sapiens) (UniProt Q9Y336). In words: Hs-Siglec9 ALPHAscreen SOP 20170721. The settings on record: 10 µM.
A further experiment concerns Trypanosoma cruzi. In words: Trypanosoma cruzi phosphomannomutase and mannose-1-phosphate guanylyltransferase assay. It is filed as functional. The settings on record: 10 µM.
Experiment [5] concerns the target T2, Arginase-2, mitochondrial (Homo sapiens) (UniProt P78540).
T2 sequence (whole entry): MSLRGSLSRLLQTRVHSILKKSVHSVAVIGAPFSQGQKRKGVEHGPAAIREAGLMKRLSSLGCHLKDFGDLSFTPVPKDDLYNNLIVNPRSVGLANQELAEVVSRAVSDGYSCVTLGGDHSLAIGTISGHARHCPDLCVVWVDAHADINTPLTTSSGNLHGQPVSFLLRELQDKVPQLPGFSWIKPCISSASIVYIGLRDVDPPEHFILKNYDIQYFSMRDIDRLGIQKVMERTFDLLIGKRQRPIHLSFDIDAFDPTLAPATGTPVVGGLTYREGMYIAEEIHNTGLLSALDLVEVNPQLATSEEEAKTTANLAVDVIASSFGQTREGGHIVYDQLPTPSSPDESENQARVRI
In words: in vitro enzyme assay to detect the production of urea directly proportional to the activity of Arginase II. Also: in the data most compounds retested in dose-response had high values. Type of experiment: functional. The following applies: 33.3 µM.

Experiment [6] has as its target T3, Proteasome subunit beta (Trypanosoma cruzi) (UniProt O96673).
T3 sequence (whole entry): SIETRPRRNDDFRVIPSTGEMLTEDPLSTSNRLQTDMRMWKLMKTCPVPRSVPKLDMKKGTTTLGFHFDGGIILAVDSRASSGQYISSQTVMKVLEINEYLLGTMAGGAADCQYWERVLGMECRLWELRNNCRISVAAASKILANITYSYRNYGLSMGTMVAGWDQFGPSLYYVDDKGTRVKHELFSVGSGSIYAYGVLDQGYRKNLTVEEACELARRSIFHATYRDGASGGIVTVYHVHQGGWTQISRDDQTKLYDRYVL
In words: Trypanosoma cruzi proteasome chymotrypsin-like activity (TcProtChymo) assay. Also: in the data most compounds retested in dose-response had high values. Type of experiment: functional. The settings on record: 9.37 µM.

For a further experiment, the species on record is Homo sapiens. In words: To identify inhibition of the IFN signalling (Jak-Stat) pathway via expression of an eGFP reporter gene under the control of an IFN-stimulated response element (ISRE) containing MxA promoter. It is filed as functional. The following applies: 30 µM.
The target in experiment [7] is T4, Tyrosyl-tRNA synthetase, putative (Trypanosoma cruzi (strain CL Brener)) (UniProt Q4DSP6).
T4 sequence (whole entry): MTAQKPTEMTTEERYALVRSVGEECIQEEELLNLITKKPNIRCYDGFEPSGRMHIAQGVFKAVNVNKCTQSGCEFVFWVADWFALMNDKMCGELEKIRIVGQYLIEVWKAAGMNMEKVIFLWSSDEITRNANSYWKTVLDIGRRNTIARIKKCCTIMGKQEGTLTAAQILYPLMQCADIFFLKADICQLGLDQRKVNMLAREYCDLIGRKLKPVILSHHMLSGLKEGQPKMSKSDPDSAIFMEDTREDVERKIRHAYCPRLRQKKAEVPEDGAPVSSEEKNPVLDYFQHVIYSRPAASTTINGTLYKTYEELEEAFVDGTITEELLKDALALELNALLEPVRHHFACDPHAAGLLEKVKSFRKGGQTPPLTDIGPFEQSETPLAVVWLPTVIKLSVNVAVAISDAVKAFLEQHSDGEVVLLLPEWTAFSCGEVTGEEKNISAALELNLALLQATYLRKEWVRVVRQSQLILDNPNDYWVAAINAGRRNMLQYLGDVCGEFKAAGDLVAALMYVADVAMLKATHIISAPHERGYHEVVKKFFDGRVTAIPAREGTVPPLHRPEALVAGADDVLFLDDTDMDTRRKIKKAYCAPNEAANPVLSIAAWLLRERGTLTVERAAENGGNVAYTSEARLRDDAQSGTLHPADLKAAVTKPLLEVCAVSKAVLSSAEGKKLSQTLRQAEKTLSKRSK
In words: Trypanosoma cruzi tyrosyl tRNA synthetase (TcYRS) _High Tyrosine SOP. Also: in the data most compounds retested in dose-response had high values. It is filed as functional. The following applies: 30 µM.

For experiment [8], the target named is T4, Tyrosyl-tRNA synthetase, putative (Trypanosoma cruzi (strain CL Brener)). In words: Trypanosoma cruzi tyrosyl tRNA synthetase (TcYRS) SOP. Type of experiment: functional. The settings on record: 30 µM.
The target in experiment [9] is Chromo domain-containing protein 1 (Saccharomyces cerevisiae (strain ATCC 204508 / S288c) (Baker's yeast)) (UniProt P32657). In words: ScCHD-1 Enzyme Inhibition Assay. Also: in the data most compounds retested in dose-response had high values. Type of experiment: functional. The settings on record: 30 µM.
Chain of Chromo domain-containing protein 1 (Saccharomyces cerevisiae (strain ATCC 204508 / S288c) (Baker's yeast)) (P32657 whole entry, the tested form may be a part): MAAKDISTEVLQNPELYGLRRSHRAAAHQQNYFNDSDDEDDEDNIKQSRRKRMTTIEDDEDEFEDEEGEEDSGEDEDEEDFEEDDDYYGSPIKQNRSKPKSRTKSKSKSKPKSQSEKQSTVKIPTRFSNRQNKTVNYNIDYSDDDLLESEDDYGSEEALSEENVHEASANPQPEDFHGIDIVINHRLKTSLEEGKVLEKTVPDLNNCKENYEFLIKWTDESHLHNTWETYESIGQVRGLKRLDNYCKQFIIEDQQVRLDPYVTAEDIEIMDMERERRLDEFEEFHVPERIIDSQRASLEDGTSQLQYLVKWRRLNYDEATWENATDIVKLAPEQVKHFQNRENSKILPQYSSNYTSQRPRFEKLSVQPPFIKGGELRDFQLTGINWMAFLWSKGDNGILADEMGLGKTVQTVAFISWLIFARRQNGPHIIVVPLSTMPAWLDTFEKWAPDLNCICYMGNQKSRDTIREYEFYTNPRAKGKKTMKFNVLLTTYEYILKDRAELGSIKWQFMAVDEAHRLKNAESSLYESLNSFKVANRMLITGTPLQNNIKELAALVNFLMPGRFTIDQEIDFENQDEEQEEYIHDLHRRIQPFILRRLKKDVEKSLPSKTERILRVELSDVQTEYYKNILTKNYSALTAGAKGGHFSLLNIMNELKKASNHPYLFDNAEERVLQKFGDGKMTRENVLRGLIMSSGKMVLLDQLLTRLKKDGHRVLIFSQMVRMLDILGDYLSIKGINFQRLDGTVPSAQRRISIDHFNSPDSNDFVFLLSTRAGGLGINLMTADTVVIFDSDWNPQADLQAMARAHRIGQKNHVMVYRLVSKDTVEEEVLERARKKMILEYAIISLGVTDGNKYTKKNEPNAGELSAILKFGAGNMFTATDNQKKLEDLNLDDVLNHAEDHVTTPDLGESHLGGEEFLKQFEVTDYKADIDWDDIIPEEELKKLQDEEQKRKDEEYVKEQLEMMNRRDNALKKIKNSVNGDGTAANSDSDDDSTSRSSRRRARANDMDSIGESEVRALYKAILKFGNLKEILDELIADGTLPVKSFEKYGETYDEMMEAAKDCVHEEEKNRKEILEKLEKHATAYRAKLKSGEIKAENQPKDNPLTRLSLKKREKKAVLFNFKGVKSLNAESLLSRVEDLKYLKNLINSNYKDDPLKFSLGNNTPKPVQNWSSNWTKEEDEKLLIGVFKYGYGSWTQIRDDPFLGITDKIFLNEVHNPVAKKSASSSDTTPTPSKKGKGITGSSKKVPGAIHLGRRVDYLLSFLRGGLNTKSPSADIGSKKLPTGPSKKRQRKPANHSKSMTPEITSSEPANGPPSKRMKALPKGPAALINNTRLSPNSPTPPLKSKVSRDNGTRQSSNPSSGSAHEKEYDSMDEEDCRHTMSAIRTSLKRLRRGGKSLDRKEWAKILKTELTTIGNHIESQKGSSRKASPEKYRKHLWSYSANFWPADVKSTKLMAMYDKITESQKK

Chain of Protein translocase subunit SecA (Escherichia coli (strain K12)) (P10408 whole entry): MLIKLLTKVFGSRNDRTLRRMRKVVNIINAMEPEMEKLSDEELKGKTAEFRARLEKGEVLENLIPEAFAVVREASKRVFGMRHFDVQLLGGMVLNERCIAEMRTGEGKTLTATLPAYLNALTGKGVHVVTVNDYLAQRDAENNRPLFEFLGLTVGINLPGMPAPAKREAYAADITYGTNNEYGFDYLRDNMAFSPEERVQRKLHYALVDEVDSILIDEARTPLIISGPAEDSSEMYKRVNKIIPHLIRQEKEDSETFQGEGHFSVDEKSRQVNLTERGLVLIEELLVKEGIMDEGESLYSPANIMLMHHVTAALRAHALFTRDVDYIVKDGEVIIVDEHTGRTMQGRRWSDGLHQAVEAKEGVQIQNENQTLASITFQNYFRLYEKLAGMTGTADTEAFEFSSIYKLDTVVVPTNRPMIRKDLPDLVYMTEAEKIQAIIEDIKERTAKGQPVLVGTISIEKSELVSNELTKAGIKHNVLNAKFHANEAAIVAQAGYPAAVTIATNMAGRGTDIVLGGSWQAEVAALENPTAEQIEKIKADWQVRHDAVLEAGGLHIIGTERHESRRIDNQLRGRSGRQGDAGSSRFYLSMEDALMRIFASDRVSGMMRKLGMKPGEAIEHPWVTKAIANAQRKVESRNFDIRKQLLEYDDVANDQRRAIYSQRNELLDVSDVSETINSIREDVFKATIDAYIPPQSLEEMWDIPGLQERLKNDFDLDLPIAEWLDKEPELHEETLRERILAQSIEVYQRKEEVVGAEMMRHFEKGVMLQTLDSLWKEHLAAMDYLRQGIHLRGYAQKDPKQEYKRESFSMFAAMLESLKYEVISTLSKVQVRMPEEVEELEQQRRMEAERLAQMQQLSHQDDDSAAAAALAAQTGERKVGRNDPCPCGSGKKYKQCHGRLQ
Chain of Sialic acid-binding Ig-like lectin 9 (Homo sapiens) (Q9Y336 whole entry): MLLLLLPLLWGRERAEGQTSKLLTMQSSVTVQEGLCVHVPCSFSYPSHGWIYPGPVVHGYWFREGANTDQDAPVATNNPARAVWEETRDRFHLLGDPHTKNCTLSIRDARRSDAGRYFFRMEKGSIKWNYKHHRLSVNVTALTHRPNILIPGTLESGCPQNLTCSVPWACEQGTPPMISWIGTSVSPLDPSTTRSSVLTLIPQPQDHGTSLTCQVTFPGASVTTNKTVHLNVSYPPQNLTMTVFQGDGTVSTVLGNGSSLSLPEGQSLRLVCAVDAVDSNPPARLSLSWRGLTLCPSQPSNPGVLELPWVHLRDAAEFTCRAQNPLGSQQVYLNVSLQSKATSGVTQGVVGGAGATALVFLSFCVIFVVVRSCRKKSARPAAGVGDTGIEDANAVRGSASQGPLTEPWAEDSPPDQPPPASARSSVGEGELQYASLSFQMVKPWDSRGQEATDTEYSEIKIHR

With `CC(c1ccc(Cl)cc1)N1CCN(CCNS(C)(=O)=O)CC1` (stereo not given), the Percent Effect in experiment [1] was -4%; in experiment [2], -2.7%; in [3] it was -2.79%; in experiment [4], 66.6%; with Trypanosoma cruzi, 3.28%; in experiment [5], 0.952%. Moreover, the Percent Effect in [6] was 10.7%; in the experiment listed under Homo sapiens it was 4.77%; in experiment [7], 4.76%; in experiment [8], 19.5%; in experiment [9], -8.23%.

Consider `CCc1nnc2n1CCN(C(=O)c1ccc(C(F)(F)F)nc1C)C2`, for which the Percent Effect in experiment [1] is -6.11%; in [2] it was 20.2%; in experiment [3] it was -4.83%; in experiment [4], 14.3%; with Trypanosoma cruzi, 5.95%; in experiment [5], -6.08%. Besides, the Percent Effect in experiment [6] is 9.09%; in the experiment listed under Homo sapiens it was -2.36%; in experiment [7], 2.46%; in experiment [8], 16.5%; in experiment [9], -8.19%.

On to `CSc1cc2c(cc1NC(=O)NCC(C)(C)C(N)=O)OCCO2`, for which the Percent Effect is -3.46% in experiment [1]; 0% in [2]; 0.42% in experiment [3]; -2.41% in experiment [4]; -3.91% with Trypanosoma cruzi; -28.8% in [5]. For the same molecule, the Percent Effect was 12.8% in experiment [6]; -6.09% in the experiment listed under Homo sapiens; -27.7% in experiment [7]; 6.1% in [8]; 0.589% in [9].

Take `O=C1CC(c2cccs2)c2snc(C(=O)O)c2N1` (stereo not given): the Percent Effect in [1] is -2.26%; in experiment [2] it was 4.17%; in experiment [3] it was -2.53%; in experiment [4], 8.18%; in the experiment with Trypanosoma cruzi it was 4.76%; in experiment [5] it was 3.09%. The Percent Effect in [6] is 2.63%; in the experiment listed under Homo sapiens, 1.26%; in experiment [7], 2.1%; in experiment [8] it was 5.13%; in experiment [9], -3.46%.

On to `c1ccc2sc(CN3CCOC(Cn4cccn4)C3)nc2c1` (stereo not given), for which the Percent Effect in experiment [1] was -6.08%; in [2], 5.41%; in experiment [3], -3.49%; in experiment [4], 1.12%; in the experiment with Trypanosoma cruzi, -4.06%; in [5], -2%. For the same molecule, the Percent Effect in [6] is 0%; in the experiment filed under Homo sapiens, 24.4%; in experiment [7] it was -0.493%; in experiment [8], -8.64%; in [9], -0.731%.

Regarding `Cc1ccccc1C1(C(=O)NCCN2CCCC2)CCOCC1`, the Percent Effect was -0.0334% in experiment [1]; 10.8% in experiment [2]; -6.54% in experiment [3]; -0.683% in [4]; -0.283% in the experiment with Trypanosoma cruzi; -8.42% in [5]. In addition, the Percent Effect in experiment [6] was 16.2%; in the experiment filed under Homo sapiens it was 20.7%; in [7], 9.36%; in experiment [8] it was 18.5%; in experiment [9], -8.78%.

In the case of `Cc1cccc(CN2C(=O)CC[C@@H]3[C@H]2CCN3CC2CCOCC2)n1`, the Percent Effect was -3.19% in experiment [1]; 16% in [2]; 1.45% in experiment [3]; -4.46% in [4]; 2.36% with Trypanosoma cruzi; 0.699% in experiment [5]. Besides, the Percent Effect was 14% in [6]; -19.1% in the experiment filed under Homo sapiens; 5.32% in [7]; 11.5% in experiment [8]; -4.59% in experiment [9].

For the molecule `COc1ccc(C)cc1S(=O)(=O)NCC(c1cccn1C)N(C)C` (stereo not given), the Percent Effect in experiment [1] was -6.79%; in experiment [2], 8.22%; in experiment [3] it was -12.1%; in [4], 2.18%; in the experiment on Trypanosoma cruzi, -5.49%; in [5], 1.36%. In addition, the Percent Effect was found to be 12.2% in experiment [6]; 6.68% in the experiment listed under Homo sapiens; 5.38% in experiment [7]; 10% in experiment [8]; 104% in [9].

Regarding `Cc1nn(C)cc1C(=O)Nc1cccc(CN2CCC(CO)CC2)c1`, the Percent Effect in experiment [1] was -3.16%; in experiment [2] it was 18.4%; in experiment [3], -4.72%; in [4], -21.7%; in the experiment with Trypanosoma cruzi it was 3.41%; in experiment [5] it was 26%. Besides, the Percent Effect was 8.53% in [6]; 28.8% in the experiment filed under Homo sapiens; 1.06% in experiment [7]; 15.6% in [8]; -7.09% in [9].

With `COc1ncccc1C(=O)NCC1Cc2ccccc2O1` (stereo not given), the Percent Effect in experiment [1] was -0.887%; in experiment [2], 5.48%; in experiment [3], 2.87%; in [4], 0.0975%; with Trypanosoma cruzi, -1.76%; in experiment [5] it was 1.36%. Further, the Percent Effect was 21.3% in experiment [6]; -1.66% in the experiment filed under Homo sapiens; 4.3% in experiment [7]; 12.5% in [8]; -7.46% in experiment [9].

For the origin of these results see ChEMBL document CHEMBL3988442, “University of Dundee, Small-Polar-MMV Screening Library” (2021).
